From PubChem
Only some compounds are listed: those with a hit (about 10% of all), similar ones and a draw of the others.
hNpr1 antagonist = Natriuretic polypeptide receptor (hNpr1) antagonism - Primary qHTS; hit rate 1.6% among 76,000; HEK293 hNpr1 GloSensor cGMP, ANP-stimulated luminescence; Potency, µM (top dose mostly 46.3 µM), inactives show at the top dose activity change, negative = inhibition, usual class: inhibitors; calls by dose curve; further: on the % scale 0 is the no-effect control and ±100 the full control effect; nearly all actives have a fitted effect of over 60% in size
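HEK293 cells stably expressing human Npr1 and cGMP GloSensor pGS-40F, loaded 2 h with 2% GloSensor reagent, given compound 30 min at room temperature. Luminescence read before and 20 min after 0.1 nM hNppA.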
FLuc inh = Firefly luciferase inhibition profiling of diverse chemical library using quantitative high-throughput screening | purified P. pyralis luciferase, luminescence, biochemical | Potency, µM (top dose mostly 115 µM), actives largely listed as inhibitors | hit rate 2.5% among 76,000 | AID 1347043, 2019; further: on the % scale 0 is the no-effect control and ±100 the full control effect; nearly all actives have a fitted effect of over 65% in size
Target sequence (P08659 whole entry, looked up): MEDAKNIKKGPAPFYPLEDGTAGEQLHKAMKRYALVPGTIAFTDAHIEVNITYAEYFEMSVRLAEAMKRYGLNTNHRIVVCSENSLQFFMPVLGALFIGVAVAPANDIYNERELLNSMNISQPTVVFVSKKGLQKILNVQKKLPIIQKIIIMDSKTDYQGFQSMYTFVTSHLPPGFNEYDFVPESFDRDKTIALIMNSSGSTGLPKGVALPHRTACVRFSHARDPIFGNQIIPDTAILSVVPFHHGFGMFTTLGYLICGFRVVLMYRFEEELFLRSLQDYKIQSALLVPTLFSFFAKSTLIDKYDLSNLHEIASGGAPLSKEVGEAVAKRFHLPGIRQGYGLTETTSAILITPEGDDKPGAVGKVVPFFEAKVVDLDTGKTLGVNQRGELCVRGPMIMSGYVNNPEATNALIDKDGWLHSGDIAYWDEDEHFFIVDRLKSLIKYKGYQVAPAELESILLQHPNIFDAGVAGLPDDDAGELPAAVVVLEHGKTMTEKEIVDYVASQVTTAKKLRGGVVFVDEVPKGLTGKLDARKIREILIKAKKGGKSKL
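Purified P. pyralis luciferase (10nM final) in 50mM Tris acetate pH 7.5, 10mM Mg acetate, 0.01% Tween-20, 0.05% BSA with 10uM D-luciferin and 10uM ATP. Compounds titrated qHTS. Luminescence imaged on CCD.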
NIH3T3 tox = Cytotoxic Profiling in NIH 3T3 Cell Line of Diverse Libraries Using Quantitative High-Throughput Screening; NIH 3T3 viability, CellTiter-Glo ATP luminescence, 48-72 h; Potency, µM (highest dose often 96.7 µM), for the others: top-dose activity change, negative = cytotoxicity, hits mostly inhibitors; hit rate 4.3% among 94,000; AID 1345082, 2018; further: on the % scale 0 is the no-effect control and ±100 the full control effect; nearly all actives have a fitted effect of over 55% in size
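ATP-dependent luminescence (CellTiter-Glo) served as the viability signal for NIH 3T3 cells treated with compound for 48 or 72 hr at 37 °C.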
HEK293 tox = Cytotoxic Profiling in HEK 293 Cell Line of Diverse Libraries Using Quantitative High-Throughput Screening | AID 1345083, 2018 | hit rate 6.6% among 94,000 | HEK 293 viability, ATP luminescence (CellTiter-Glo), 48-72 h | Potency, µM (top dose mostly 115 µM), for inactives: at the highest dose activity change, negative = cytotoxicity, usual class: inhibitors; further: on the % scale 0 is the no-effect control and ±100 the full control effect; nearly all actives have a fitted effect of over 60% in size
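CellTiter-Glo luminescence (cellular ATP) was read after 48 or 72 hr of compound exposure at 37 degree Celsius. Cells were HEK 293 plated at 250 cells/well.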
GPT2 inh = Primary qHTS assay for inhibitors of Glutamate pyruvate transaminase 2 (GPT2); Alanine aminotransferase 2 (Homo sapiens), Q8TD30; Recombinant GPT2, coupled pyruvate oxidase/HRP Amplex Red fluorescence; Potency, µM (highest dose often 57.7 µM), for the others: at the highest dose activity change, negative = inhibition, hits mostly inhibitors; hit rate 0.25% among 100,000; AID 1671188, 2021; further: on the % scale 0 is the no-effect control and ±100 the full control effect; nearly all actives have a fitted effect of over 60% in size
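Fluorescence read-out: pyruvate from GPT2 turnover coupled to pyruvate oxidase, HRP and Amplex Red (0.2mM ThPP, 0.2U/mL PO and HRP, 50uM Amplex final). Substrates 250uM a-KG, 2mM L-alanine; enzyme 10ng/uL; 30 min RT.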
Npr1 antag conf = Natriuretic polypeptide receptor (hNpr1) antagonism - Confirmation. shares compounds with hNpr1 antagonist. HEK293 hNpr1 cGMP GloSensor luminescence, ANP-stimulated. Potency, µM (top dose mostly 57.6 µM), for inactives: top-dose activity change, negative = inhibition, most hits filed as inhibitors. hit rate 76% among 1,400; calls by dose curve; further: nearly all actives have a fitted effect of over 70% in size
Npr2 selectivity = Natriuretic polypeptide receptor (hNpr2) antagonism - Subtype selectivity assay; shares compounds with hNpr1 antagonist; HEK293 hNpr2 GloSensor cGMP luminescence, CNP-stimulated; hit rate 67% among 1,400; Potency, µM (series often up to 57.6 µM), for the others: at the highest dose activity change, negative = inhibition, most hits filed as inhibitors; calls by dose curve; further: nearly all actives have a fitted effect of over 70% in size
FLuc counter = Natriuretic polypeptide receptor (hNpr1) antagonism - Confirmation firefly luciferase (FLuc) inhibition counterscreen | purified FLuc enzyme, luminescence, Km substrate | hit rate 0.7% among 1,400 | AID 1347047, 2019 | shares compounds with hNpr1 antagonist | Potency, µM (top dose mostly 57.6 µM), for inactives: top-dose activity change, negative = inhibition, most hits filed as inhibitors; further: 0% is about no effect
GloSensor cGMP = Natriuretic polypeptide receptor (hNpr1) antagonism - Counterscreen GloSensor control cell line. Potency, µM (highest dose often 57.6 µM), inactives show at the highest dose activity change, negative = inhibition, actives largely listed as inhibitors. hit rate 69% among 1,400. HEK293 GloSensor cGMP, SNP-stimulated, luminescence. AID 1347051, 2019. shares compounds with hNpr1 antagonist; calls by dose curve; further: on the % scale 0 is the no-effect control and ±100 the full control effect; nearly all actives have a fitted effect of over 70% in size
Numbers without * were called inactive; i = inactive; ? = inconclusive; · = no result shown; [ ] = another dose, or the depositor's remark. Unless noted, the call rests on the fitted dose curve; in most records, active means well fitted curve in the direction sought with a large enough effect; inconclusive means small, poorly fitted or top-dose-only effect, or another doubt; inactive means no such curve, though single readings can be large; an effect the other way counts as inactive or inconclusive. Potency means the concentration at half of the fitted maximal effect.

SMILES	hNpr1 antagonist	FLuc inh	NIH3T3 tox	HEK293 tox	GPT2 inh	Npr1 antag conf	Npr2 selectivity	FLuc counter	GloSensor cGMP
COc1cccc(NC(=O)C2(C)CCCc3cnc(N(C)C)nc32)c1 (stereo not given)	-3%[70.6 µM]	i	?	?	?	·	·	·	·
O=C(N[C@H]1CO[C@H]2[C@@H]1OC[C@@H]2n1nnnc1Oc1ccc(-n2ccnc2)cc1)c1ccc(C(F)(F)F)cc1	11µM*	i	-33%	35µM*	i	17µM*	14µM*	2%	15µM*
COc1cccc(-c2noc(CC3CCN(C(=O)c4ccccc4)CC3)n2)c1	7.9µM*	i	?	40µM*	i	9.7µM*	11µM*	-6%	9.7µM*
Cc1ccc(C2(C(=O)NC(C)c3cnc(-c4ccncc4)nc3C)CC2)cc1 (stereo not given)	?	i	?	?	-23%	?	?	3%	-6%
O=C(Cn1ccn2nc(-c3ccccc3)c(CO)c2c1=O)Nc1ccc(Cl)cc1F	-10%	i	-2%	-15%	i	·	·	·	·
CC(C)C[C@@H]1N[C@H](C(=O)O)Cc2cn(Cc3nccn3C)c3cccc1c23	-7%	i	-11%	-8%	?	·	·	·	·
COc1ccc(CN2C(=O)[C@@H]3C[C@@H](CN3C3CCCC3)Oc3ccccc32)cc1	?	i	?	?	-10%[88.5 µM]	-23%[86.2 µM]	?	-5%[86.2 µM]	-5%[86.2 µM]
O=C(Nc1ccccc1)N1CC(Oc2ccc(-c3noc(-c4ccncc4)n3)cc2)C1	11µM*	i	-25%	?	i	6.1µM*	8.6µM*	-1%	6.1µM*
O=C(O)c1cccc(-c2cnc3ccccc3c2)c1	·	·	-14%[138 µM]	-12%[172 µM]	-5%[88.5 µM]	·	·	·	·
CCc1noc(-c2ccn3c(CNC(=O)c4cccnc4)nnc3c2)n1	3%	i	-9%	-5%	i	·	·	·	·
CC(C)c1nncn1C1CCN(S(=O)(=O)c2cccc(Cl)c2)CC1	?	i	-24%	-21%	3%	?	?	0%	24µM*
COc1ccc(CNC[C@H]2COCc3nc4cccnc4n32)cc1	-2%[70.6 µM]	i	-20%[138 µM]	-23%[172 µM]	4%[88.5 µM]	·	·	·	·
CC(C)c1ccc(CNC(=O)c2ccc(CN3C(=O)NC4(CCOCC4)C3=O)cc2)cc1	7.1µM*	i	?	?	i	19µM*	19µM*	-2%	15µM*
CCC(Cn1cnc(-c2ccccc2)c1-c1ccc(C#N)cc1)N1CCN(C)CC1 (stereo not given)	11µM*	i	?	79µM*	-6%	24µM*	17µM*	3%	-6%
CN1CC(=O)N(C2CCCCC2)Cc2c(NCCCO)ncnc21	·	·	-7%	1%	i	·	·	·	·
O=S(=O)(Cc1ccccc1)N1CCC(OC2CCN(Cc3cccnc3)CC2)CC1	3%	i	-24%	-20%	i	·	·	·	·
Cc1cccc2c1nc1n2[C@@H](CNS(=O)(=O)Cc2ccccc2)COC1	35µM*	i	?	?	-3%[88.5 µM]	28µM*	28µM*	0%[86.2 µM]	28µM*
O=C(NCCc1ccccc1)C1CCc2ncc(-c3ccsc3)n2C1 (stereo not given)	?	i	?	?	-22%	?	-25%	3%	-29%
COc1ccc(N2CCN(c3nc(C(=O)NCc4cccc(C)c4)cs3)CC2)cc1	16µM*	i	?	18µM*	?	15µM*	15µM*	5%	12µM*
O=C(O)C[C@@H]1CCN(C(=O)COc2ccccc2)C[C@@H]1CCN1CCN(c2cccc(C(F)(F)F)c2)CC1	6%	i	i	i	4%	·	·	·	·
C[C@@H]1CCC/C=C/[C@H]2CC(=O)C[C@@H]2[C@@H](O)/C=C/C(=O)O1	·	·	·	·	i	·	·	·	·
Cc1ccc2nc(C3CCN(Cc4ccc(C#N)cc4)CC3)[nH]c(=O)c2c1	?	i	?	?	i	17µM*	?	2%	17µM*
CCCOc1ccccc1C(=O)N1CCc2onc(-c3ccccc3)c2C1	?	i	?	?	i	?	?	2%	-23%
CCNC(=O)Nc1ccc(OCC(=O)NC(C)c2ccc(OC)c(OC)c2)nc1 (stereo not given)	-1%	i	-2%	-2%	1%	·	·	·	·
O=C(c1cc(F)ccc1F)N1CCCC(n2cc(-c3nc(-c4ccccc4)no3)nn2)C1 (stereo not given)	11µM*	?	?	40µM*	-5%	19µM*	19µM*	?	17µM*
Cc1cc(C(=O)N2CCC3(CC2)CC(N(Cc2ccc(F)cc2)C2CC2)CCO3)n(C)n1 (stereo not given)	?	i	?	?	i	27µM*	?	0%	27µM*
CC(=O)N1CCC(N2C[C@@H]3C[C@H]2C(=O)N(Cc2ccc(OC(F)(F)F)cc2)c2ccccc2O3)CC1	-1%	i	?	?	4%	·	·	·	·
CCCc1ccc(S(=O)(=O)NC2CCN(c3ccc(=O)n(CC4CC4)n3)CC2)cc1	10µM*	i	?	?	?	12µM*	15µM*	-1%	14µM*
COCc1ccc2c(c1)c(OC(C)(C)C(=O)NC(C)C)nn2Cc1cccnc1	-2%[70.6 µM]	i	?	-17%[172 µM]	3%[88.5 µM]	·	·	·	·
COc1ccc2nc3n(c2c1)[C@@H](CNCc1ccc(C(F)(F)F)cc1)COC3	35µM*	i	?	?	?	31µM*	35µM*	-2%[86.2 µM]	28µM*
